Structures can show the parent of a compound that is named as a salt.
Test system: HL-1
Assay: relative cell viability (CellTiter-Glo) vs DMSO control (% of DMSO control); higher = more viable cells
Procedure, shortened: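 Compounds at 40, 200, 1000 or 5000 nM in 0.01% DMSO were added to HL-1 mouse atrial cardiomyocytes plated at 1000 cells per well in 384-well plates. The next day, cells were exposed to 1% O2 for 48 h and then reoxygenated for 24 h, or left in normoxia for the same time. Viability was read with CellTiter-Glo luminescence and normalised to vehicle-treated controls.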

[1] = oxygen condition: hypoxia 48 h (1% O2) + reoxygenation 24 h, 40 nM
[2] = oxygen condition: hypoxia 48 h (1% O2) + reoxygenation 24 h, 200 nM
[3] = oxygen condition: hypoxia 48 h (1% O2) + reoxygenation 24 h, 1000 nM
[4] = oxygen condition: hypoxia 48 h (1% O2) + reoxygenation 24 h, 5000 nM
[5] = oxygen condition: normoxia 72 h, 40 nM
[6] = oxygen condition: normoxia 72 h, 200 nM
[7] = oxygen condition: normoxia 72 h, 1000 nM
[8] = oxygen condition: normoxia 72 h, 5000 nM

SMILES	relative cell viability [1]	relative cell viability [2]	relative cell viability [3]	relative cell viability [4]	relative cell viability [5]	relative cell viability [6]	relative cell viability [7]	relative cell viability [8]
CCCC(=O)O[C@]1(C(=O)COC(C)=O)CC[C@H]2[C@@H]3C[C@H](F)C4=CC(=O)C=C[C@]4(C)[C@@]3(F)[C@@H](O)C[C@@]21C [Difluprednate]	83.3	93.3	92.2	102	90.8	89	94.4	102
OC(CNCC(O)C1CCc2cc(F)ccc2O1)C1CCc2cc(F)ccc2O1 (centres undefined) [Nebivolol]	106	109	106	112	103	107	112	115
CNCCCC12CCC(c3ccccc31)c1ccccc12 [Maprotiline hydrochloride]	98.7	103	93.4	83.3	98.7	102	102	87.7
N[C@@H]1CN(c2c(F)cc3c(=O)c(C(=O)O)cn([C@@H]4C[C@@H]4F)c3c2Cl)CC12CC2 [Sitafloxacin hydrate]	101	98.6	104	108	103	95.3	99	108
C[C@H]1c2cccc(O)c2C(=O)C2=C(O)[C@]3(O)C(=O)C(C(N)=O)=C(O)[C@@H](N(C)C)[C@@H]3[C@@H](O)[C@@H]21 [Doxycycline HCl]	102	104	105	107	105	106	95.6	92.9
CN(Cc1cc(Br)cc(Br)c1N)C1CCCCC1 [Bromhexine HCl]	97.5	96.2	99.9	102	104	108	98.4	108
CCN(CC)CCOC(=O)C1(C2CCCCC2)CCCCC1 [Dicyclomine HCl]	94.1	95.7	97.1	100	92.4	101	97.2	105
O=C(Nc1ccc([N+](=O)[O-])cc1Cl)c1cc(Cl)ccc1O [Niclosamide]	10	3.13	58.1	17.5	8.34	2.9	56.2	7.03
CCN(CC)CC#CCOC(=O)C(O)(c1ccccc1)C1CCCCC1 (centres undefined) [Oxybutynin]	97.2	99.9	101	102	109	103	104	101
Cc1ccc(O)c([C@H](CCN(C(C)C)C(C)C)c2ccccc2)c1 [Tolterodine tartrate]	108	105	102	109	104	112	107	110
Nc1nc(F)nc2c1ncn2[C@@H]1O[C@H](COP(=O)(O)O)[C@@H](O)[C@@H]1O [Fludarabine Phosphate]	115	108	119	113	108	115	119	111
NC(=O)c1ncn([C@@H]2O[C@H](CO)[C@@H](O)[C@H]2O)c1O [Mizoribine]	103	109	115	108	111	104	103	110
NCCc1c[nH]cn1 [Histamine Phosphate]	99.7	101	96.7	108	98.8	101	97.7	109
S=c1[nH]cnc2nc[nH]c12 [Mercaptopurine]	112	104	111	99.1	103	103	108	103
C[C@](N)(Cc1ccc(O)c(O)c1)C(=O)O [Methyldopa]	105	79.3	104	103	98.8	91.9	102	109
CN(C)CCOC(C)(c1ccccc1)c1ccccn1 (centres undefined) [Doxylamine Succinate]	111	104	105	109	107	112	117	123
O=C1O[C@H]([C@@H](O)CO)C([O-])=C1O.[Na+] [Sodium ascorbate]	99.7	101	106	117	98.8	103	102	114
COc1ccc2c(c1OC)C(=O)O[C@@H]2[C@H]1c2c(cc3c(c2OC)OCO3)CCN1C [Noscapine HCl]	97.5	98	99.1	103	94.9	106	104	109
O=C(O)C1(C(=O)O)CCC1.[NH2-].[NH2-].[Pt+2] [Carboplatin]	110	109	95.3	112	100	106	108	119
COc1ccc2[nH]c([S@@+]([O-])Cc3ncc(C)c(OC)c3C)nc2c1 [Esomeprazole magnesium]	107	113	114	118	104	114	115	119
C=C1c2cccc(O)c2C(=O)C2=C(O)[C@]3(O)C(=O)C(C(N)=O)=C(O)[C@@H](N(C)C)[C@@H]3[C@@H](O)[C@H]12 [Methacycline hydrochloride]	98.1	99.7	107	109	102	105	103	99.7
Nc1c2c(nc3ccccc13)CCCC2 [Tacrine HCl]	91.7	89.5	81.2	20.3	94.1	82.5	70.4	26.4

SMILES	relative cell viability [1]	relative cell viability [2]	relative cell viability [3]	relative cell viability [4]	relative cell viability [5]	relative cell viability [6]	relative cell viability [7]	relative cell viability [8]
O=C(O)Cc1ccccc1Nc1c(Cl)cccc1Cl [Diclofenac Diethylamine]	103	107	105	113	110	115	120	113
NS(=O)(=O)c1cc(C(=O)O)c(NCc2ccco2)cc1Cl [Furosemide]	116	105	108	112	106	101	111	106
CN(C)CC/C=C1/c2ccccc2COc2ccc(CC(=O)O)cc21 [Olopatadine hydrochloride]	93	92.6	92.2	99.1	89.6	91.6	97.1	102
CC[C@H]1OC(=O)[C@H](C)[C@@H](O[C@H]2C[C@@](C)(OC)[C@@H](O)[C@H](C)O2)[C@H](C)[C@@H](O[C@@H]2O[C@H](C)C[C@H](N(C)C)[C@H]2O)[C@](C)(O)C[C@@H](C)CN(C)[C@H](C)[C@@H](O)[C@]1(C)O [Azithromycin]	109	103	99.3	59.1	105	96.2	102	41.1
COC(c1ccccc1)(c1ccccc1)[C@H](Oc1nc(C)cc(C)n1)C(=O)O [Ambrisentan]	105	97.3	109	105	95.1	94	102	99.8
CC[C@H](C)C(=O)O[C@H]1C[C@H](O)C=C2C=C[C@H](C)[C@H](CC[C@@H](O)C[C@@H](O)CC(=O)O)[C@H]21 [Pravastatin sodium]	99.1	94.4	84.7	19.8	96.8	95.9	70.7	6.81
CN1CCN2c3ccccc3Cc3ccccc3C2C1 (centres undefined) [Mianserin hydrochloride]	74.7	97.7	84	107	63.6	92.5	98.1	111
CC1CCc2c(N3CCC(O)CC3)c(F)cc3c(=O)c(C(=O)O)cn1c23 (centres undefined) [Nadifloxacin]	103	104	102	110	104	103	100	107
CN(CCOc1ccc(CC2SC(=O)NC2=O)cc1)c1ccccn1 (centres undefined) [Rosiglitazone]	104	104	98.3	104	99.2	105	98.4	104
O=C(O)Cc1ccccc1Nc1c(Cl)cccc1Cl [Diclofenac]	97.6	112	103	109	100	105	105	109
OC[C@@H](O)[C@@H](O)[C@H](O)[C@H](O)CO [D-Mannitol]	102	86.9	113	113	106	98.9	108	87.3
COc1cccc2c1C(=O)c1c(O)c3c(c(O)c1C2=O)C[C@@](O)(C(=O)CO)C[C@@H]3O[C@H]1C[C@H](N)[C@H](O)[C@H](C)O1 [Doxorubicin]	63.3	44	57.3	16.7	63	55.4	52.4	13.7
CCCC1O[C@@H]2C[C@H]3[C@@H]4CCC5=CC(=O)C=C[C@]5(C)[C@H]4[C@@H](O)C[C@]3(C)[C@]2(C(=O)CO)O1 (some centres undefined) [Budesonide]	95.2	102	91.2	96.5	90.9	83.5	95.6	96.4
CC=CC1=C(C(=O)O)N2C(=O)[C@@H](NC(=O)[C@H](N)c3ccc(O)cc3)[C@H]2SC1 [Cefprozil hydrate]	95.4	104	105	104	102	103	100	107
C[C@H](CCC(=O)O)[C@H]1CC[C@H]2[C@@H]3CC[C@@H]4C[C@H](O)CC[C@]4(C)[C@H]3CC[C@]12C [Lithocholic acid]	108	108	108	113	102	113	105	108
CC1=NN(c2ccccc2)C(=O)C1 [Edaravone]	101	97.7	95.2	108	95.7	95.9	98.9	103
NCCCC(O)(P(=O)(O)O)P(=O)(O)O [Alendronate]	104	102	106	109	99.2	105	107	109
Cc1ccccc1N1C(=O)c2cc(S(N)(=O)=O)c(Cl)cc2NC1C (centres undefined) [Metolazone]	104	107	107	111	109	110	112	116
Nc1nc2[nH]cnc2c(=S)[nH]1 [Thioguanine]	97.1	79.2	65.6	24.5	82.9	75.5	64	22.5
CCCCc1ncc(/C=C(\Cc2cccs2)C(=O)O)n1Cc1ccc(C(=O)O)cc1 [Eprosartan Mesylate]	96.2	101	103	104	107	102	102	105
Cc1ncc([N+](=O)[O-])n1CC(O)CCl (centres undefined) [Ornidazole]	106	109	123	115	108	108	103	117
